Experimental data: the supplement of paper PMC10849652
The full data set covers some 8,800 targets. This sample favours those with a hit. About 0.5% of all pairs of compound and target were hits.

Sequence of UniProt P78406 (P78406 whole entry, looked up): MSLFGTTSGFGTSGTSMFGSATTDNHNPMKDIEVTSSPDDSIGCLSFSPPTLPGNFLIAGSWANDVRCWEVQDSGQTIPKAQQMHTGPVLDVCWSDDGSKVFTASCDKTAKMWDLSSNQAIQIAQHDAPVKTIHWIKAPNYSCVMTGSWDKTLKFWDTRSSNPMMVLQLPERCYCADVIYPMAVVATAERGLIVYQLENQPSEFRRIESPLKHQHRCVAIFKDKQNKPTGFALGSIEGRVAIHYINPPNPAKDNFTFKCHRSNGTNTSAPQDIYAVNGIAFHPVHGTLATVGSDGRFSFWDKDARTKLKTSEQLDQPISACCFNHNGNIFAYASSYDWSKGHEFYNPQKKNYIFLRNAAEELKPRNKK
Sequence of UniProt P31040 (P31040 whole entry, looked up): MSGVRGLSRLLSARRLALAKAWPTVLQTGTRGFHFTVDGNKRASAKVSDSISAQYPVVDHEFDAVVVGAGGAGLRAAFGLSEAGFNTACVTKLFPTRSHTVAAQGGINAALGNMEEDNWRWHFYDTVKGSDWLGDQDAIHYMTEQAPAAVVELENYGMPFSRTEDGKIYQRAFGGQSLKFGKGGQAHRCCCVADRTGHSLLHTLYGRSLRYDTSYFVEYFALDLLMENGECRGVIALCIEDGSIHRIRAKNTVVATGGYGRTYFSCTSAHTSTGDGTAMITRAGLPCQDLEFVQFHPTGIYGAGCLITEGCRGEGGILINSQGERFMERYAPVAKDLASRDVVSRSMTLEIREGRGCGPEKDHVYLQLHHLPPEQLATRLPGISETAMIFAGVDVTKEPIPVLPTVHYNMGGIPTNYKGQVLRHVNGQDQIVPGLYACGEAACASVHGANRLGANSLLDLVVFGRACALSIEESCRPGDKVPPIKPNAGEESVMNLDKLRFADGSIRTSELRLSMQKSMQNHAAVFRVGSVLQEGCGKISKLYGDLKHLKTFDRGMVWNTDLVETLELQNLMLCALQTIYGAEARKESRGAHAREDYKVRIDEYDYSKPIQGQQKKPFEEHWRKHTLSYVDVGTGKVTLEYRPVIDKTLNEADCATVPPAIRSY
Sequence of UniProt Q02094 (Q02094 whole entry, looked up): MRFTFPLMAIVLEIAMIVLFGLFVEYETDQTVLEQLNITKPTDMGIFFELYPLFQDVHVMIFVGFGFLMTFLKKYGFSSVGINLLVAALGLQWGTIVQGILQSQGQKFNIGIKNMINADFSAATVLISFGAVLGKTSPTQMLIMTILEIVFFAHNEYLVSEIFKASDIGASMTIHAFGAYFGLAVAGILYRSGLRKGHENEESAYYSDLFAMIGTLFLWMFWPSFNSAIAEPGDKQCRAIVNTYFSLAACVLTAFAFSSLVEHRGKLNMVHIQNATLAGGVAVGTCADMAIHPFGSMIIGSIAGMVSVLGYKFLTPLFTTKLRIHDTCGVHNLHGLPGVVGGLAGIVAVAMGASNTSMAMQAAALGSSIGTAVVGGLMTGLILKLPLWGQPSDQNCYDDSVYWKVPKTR
Sequence of UniProt Q92878 (Q92878 whole entry, looked up): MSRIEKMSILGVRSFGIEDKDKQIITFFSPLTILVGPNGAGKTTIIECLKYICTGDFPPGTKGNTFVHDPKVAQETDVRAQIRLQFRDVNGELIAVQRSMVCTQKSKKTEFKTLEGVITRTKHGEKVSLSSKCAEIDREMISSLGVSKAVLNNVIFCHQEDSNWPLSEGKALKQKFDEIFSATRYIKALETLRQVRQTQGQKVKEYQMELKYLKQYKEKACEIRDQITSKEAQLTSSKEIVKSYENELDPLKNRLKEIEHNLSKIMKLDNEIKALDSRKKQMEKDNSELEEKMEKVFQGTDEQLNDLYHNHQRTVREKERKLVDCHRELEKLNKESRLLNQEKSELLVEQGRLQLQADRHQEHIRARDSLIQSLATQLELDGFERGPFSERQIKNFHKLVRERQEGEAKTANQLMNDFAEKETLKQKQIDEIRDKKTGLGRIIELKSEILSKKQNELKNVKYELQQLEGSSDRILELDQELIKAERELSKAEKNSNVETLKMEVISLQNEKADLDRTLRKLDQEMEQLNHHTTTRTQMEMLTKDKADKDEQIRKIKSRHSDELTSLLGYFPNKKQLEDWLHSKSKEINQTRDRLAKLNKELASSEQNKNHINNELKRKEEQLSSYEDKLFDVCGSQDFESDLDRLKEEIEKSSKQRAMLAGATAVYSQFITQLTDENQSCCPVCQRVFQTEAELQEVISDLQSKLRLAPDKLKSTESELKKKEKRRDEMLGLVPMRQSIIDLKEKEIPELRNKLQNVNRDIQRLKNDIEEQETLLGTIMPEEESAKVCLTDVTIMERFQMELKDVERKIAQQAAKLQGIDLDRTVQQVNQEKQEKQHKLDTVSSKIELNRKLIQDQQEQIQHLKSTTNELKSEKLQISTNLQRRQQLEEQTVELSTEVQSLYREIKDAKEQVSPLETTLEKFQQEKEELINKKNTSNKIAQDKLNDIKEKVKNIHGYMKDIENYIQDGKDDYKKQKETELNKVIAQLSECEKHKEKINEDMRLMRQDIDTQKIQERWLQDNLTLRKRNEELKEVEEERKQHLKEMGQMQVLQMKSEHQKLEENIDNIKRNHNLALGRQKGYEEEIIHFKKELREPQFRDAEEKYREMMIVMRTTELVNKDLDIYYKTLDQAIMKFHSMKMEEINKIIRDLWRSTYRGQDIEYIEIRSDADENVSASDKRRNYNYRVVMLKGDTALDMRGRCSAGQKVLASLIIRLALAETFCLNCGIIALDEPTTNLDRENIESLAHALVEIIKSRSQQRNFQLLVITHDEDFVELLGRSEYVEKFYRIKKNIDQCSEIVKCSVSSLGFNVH
Sequence of UniProt O00767 (O00767 whole entry, looked up): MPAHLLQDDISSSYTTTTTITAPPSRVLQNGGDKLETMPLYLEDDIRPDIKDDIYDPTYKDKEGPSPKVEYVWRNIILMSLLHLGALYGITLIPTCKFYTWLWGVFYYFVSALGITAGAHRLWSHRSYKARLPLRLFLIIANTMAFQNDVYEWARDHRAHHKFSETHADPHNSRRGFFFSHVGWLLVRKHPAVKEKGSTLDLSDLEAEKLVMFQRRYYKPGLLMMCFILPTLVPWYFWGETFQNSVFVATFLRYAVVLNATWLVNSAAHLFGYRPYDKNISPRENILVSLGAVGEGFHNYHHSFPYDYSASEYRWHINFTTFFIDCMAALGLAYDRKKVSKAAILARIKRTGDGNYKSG
Sequence of UniProt Q9NR31 (Q9NR31 whole entry, looked up): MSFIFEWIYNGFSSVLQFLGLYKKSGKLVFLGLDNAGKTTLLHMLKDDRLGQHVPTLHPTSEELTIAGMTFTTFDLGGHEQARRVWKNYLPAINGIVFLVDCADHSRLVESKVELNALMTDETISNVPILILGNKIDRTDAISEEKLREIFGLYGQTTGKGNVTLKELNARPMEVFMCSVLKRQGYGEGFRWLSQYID
Sequence of UniProt P35241 (P35241 whole entry, looked up): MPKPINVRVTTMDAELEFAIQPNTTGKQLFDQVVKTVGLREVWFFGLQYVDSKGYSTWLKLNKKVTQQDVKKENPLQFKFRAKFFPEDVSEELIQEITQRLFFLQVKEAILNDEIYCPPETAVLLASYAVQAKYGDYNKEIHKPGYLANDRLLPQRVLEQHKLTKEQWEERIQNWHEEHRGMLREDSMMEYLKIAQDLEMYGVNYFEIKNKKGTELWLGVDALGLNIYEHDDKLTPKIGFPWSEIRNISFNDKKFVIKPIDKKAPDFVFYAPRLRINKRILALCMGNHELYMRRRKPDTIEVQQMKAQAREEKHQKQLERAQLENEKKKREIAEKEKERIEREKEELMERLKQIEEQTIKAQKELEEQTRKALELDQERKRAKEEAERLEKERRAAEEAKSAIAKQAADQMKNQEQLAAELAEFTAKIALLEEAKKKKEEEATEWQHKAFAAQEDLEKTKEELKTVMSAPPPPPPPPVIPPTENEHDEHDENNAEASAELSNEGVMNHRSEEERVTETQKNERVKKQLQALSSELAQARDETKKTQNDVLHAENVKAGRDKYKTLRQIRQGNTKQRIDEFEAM
Sequence of UniProt Q8TBN0 (Q8TBN0 whole entry, looked up): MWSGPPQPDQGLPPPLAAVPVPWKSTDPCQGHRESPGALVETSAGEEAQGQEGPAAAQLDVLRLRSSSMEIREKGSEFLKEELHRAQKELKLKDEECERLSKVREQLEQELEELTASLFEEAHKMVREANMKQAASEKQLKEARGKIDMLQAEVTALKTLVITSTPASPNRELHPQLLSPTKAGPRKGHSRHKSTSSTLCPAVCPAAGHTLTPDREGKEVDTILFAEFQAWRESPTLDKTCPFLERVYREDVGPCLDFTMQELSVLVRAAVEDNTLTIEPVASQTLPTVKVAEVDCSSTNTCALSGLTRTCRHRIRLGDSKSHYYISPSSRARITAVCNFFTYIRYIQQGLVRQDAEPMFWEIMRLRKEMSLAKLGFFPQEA
Sequence of UniProt Q00765 (Q00765 whole entry, looked up): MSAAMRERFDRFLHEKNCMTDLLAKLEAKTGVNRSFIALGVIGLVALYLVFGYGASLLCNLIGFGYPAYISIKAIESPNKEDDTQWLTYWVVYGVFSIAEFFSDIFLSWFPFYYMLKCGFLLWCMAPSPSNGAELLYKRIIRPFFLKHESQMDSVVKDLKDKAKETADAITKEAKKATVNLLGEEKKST
Sequence of UniProt Q7L523 (Q7L523 whole entry, looked up): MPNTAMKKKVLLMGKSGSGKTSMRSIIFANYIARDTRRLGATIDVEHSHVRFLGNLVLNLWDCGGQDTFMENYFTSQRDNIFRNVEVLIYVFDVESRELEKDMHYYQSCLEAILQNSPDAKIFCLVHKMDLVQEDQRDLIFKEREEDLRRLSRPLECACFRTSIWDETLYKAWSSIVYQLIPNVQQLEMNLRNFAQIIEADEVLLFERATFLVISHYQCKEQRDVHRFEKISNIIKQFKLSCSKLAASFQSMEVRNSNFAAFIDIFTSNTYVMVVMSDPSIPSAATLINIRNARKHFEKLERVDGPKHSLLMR
Sequence of UniProt P31949 (P31949 whole entry, looked up): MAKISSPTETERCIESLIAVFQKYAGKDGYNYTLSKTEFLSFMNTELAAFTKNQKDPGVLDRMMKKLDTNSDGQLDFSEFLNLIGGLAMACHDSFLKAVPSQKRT

The targets below were run with C1CCN(C1)C(=O)NC2=CC=CC(=C2)NC3=NC=C(C(=N3)NCCC4=CN=CN4)Br (assay: log2 fold change, soluble protein after heating vs DMSO (PISA); higher = thermal stabilisation; K562 lysate, 10 uM; active = over 0.2 and 3.5 SD of the protein, either way, in both replicates (recomputed)).
Outline: (§1)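 A 30 min treatment with 10 μM compound was applied to crude K562 extract at 1 mg/mL protein in PBS pH 7.4 with 1 mM MgCl2. Heating for 3 min spanned 48°C-58°C, after which aliquots were pooled, adjusted to 0.5% NP-40 at 4°C and spun at 21,000xg for 90 min. TMTpro 16plex LC-MS/MS of the supernatant, with channel sums equalised, gave values recorded as log-two fold change in thermal stability against solvent controls, from duplicates.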
In the case of RDX (UniProt P35241), the log2 fold change is reported as 0.012 (inactive).
For RINT1 (UniProt Q6NUQ1), the log2 fold change was -0.029 (inactive).
With RAB6D (UniProt Q53S08) the log2 fold change was -0.038 (inactive).
With RAD50 isoform 2 (UniProt Q92878) the log2 fold change was 0.005 (inactive).
With RBBP8 isoform 2 (UniProt Q99708) the log2 fold change was -0.017 (inactive).
With R3HCC1 (UniProt Q9Y3T6) the log2 fold change was 0.006 (inactive).
RHAG (UniProt Q02094) was tested, and the log2 fold change was -0.126 (inactive).
With SDHA (UniProt P31040) the log2 fold change was -0.009 (inactive).
For SCAF1 (UniProt Q9H7N4), the log2 fold change was 0.047 (inactive).
In the case of SEC61G (UniProt P60059), the log2 fold change is reported as -0.096 (inactive).
With SEC24D isoform 2 (UniProt O94855) the log2 fold change was -0.013 (inactive).
SCD (UniProt O00767) was tested, and the log2 fold change was -0.24 (inactive).
In the case of SAR1A (UniProt Q9NR31), the log2 fold change is reported as -0.08 (inactive).
In the case of SEC13 isoform 3 (UniProt P55735), the log2 fold change is reported as -0.019 (inactive).
For SERINC3 (UniProt Q13530), the log2 fold change was -0.03 (inactive).
For RFC4 (UniProt P35249), the log2 fold change was -0.022 (inactive).
RCOR3 isoform 3 (UniProt Q9P2K3) was tested, and the log2 fold change was -0.02 (inactive).
With S100A11 (UniProt P31949) the log2 fold change was 0.071 (inactive).
For RRM1 (UniProt P23921), the log2 fold change was -0.046 (inactive).
With RNF123 (UniProt Q5XPI4) the log2 fold change was -0.005 (inactive).
For RAB3IL1 (UniProt Q8TBN0), the log2 fold change was -0.013 (inactive).
RRAGA (UniProt Q7L523) was tested, and the log2 fold change was -0.062 (inactive).
For RMC1 (UniProt Q96DM3), the log2 fold change was -0.001 (inactive).
RAF1 isoform 2 (UniProt P04049) was tested, and the log2 fold change was 0.036 (inactive).
With SEC16A isoform 5 (UniProt O15027) the log2 fold change was -0.022 (inactive).
In the case of SAMHD1 (UniProt Q9Y3Z3), the log2 fold change is reported as -0.065 (inactive).
With RHOA (UniProt P61586) the log2 fold change was -0.022 (inactive).
With RNF168 (UniProt Q8IYW5) the log2 fold change was -0.311 (active).
For RAE1 (UniProt P78406), the log2 fold change was -0.019 (inactive).
With REEP5 (UniProt Q00765) the log2 fold change was -0.008 (inactive).
RAP1GAP isoform 4 (UniProt P47736) was tested, and the log2 fold change was 0.02 (inactive).
With RFC2 (UniProt P35250) the log2 fold change was -0.011 (inactive).
With SEC62 (UniProt Q99442) the log2 fold change was -0.017 (inactive).

What follows are targets tested with C1CN(CCC1(CC2=CC=C(C=C2)Cl)N)C3=NC=NC4=C3C=CN4 in the same assay as above.
Outline: as §1
With RDX (UniProt P35241) the log2 fold change was -0.025 (inactive).
With RINT1 (UniProt Q6NUQ1) the log2 fold change was 0.067 (inactive).
In the case of RAB6D (UniProt Q53S08), the log2 fold change is reported as 0.157 (inactive).
RAD50 isoform 2 (UniProt Q92878) was tested, and the log2 fold change was -0.01 (inactive).
For RBBP8 isoform 2 (UniProt Q99708), the log2 fold change was -0.032 (inactive).
For R3HCC1 (UniProt Q9Y3T6), the log2 fold change was -0.016 (inactive).
In the case of RHAG (UniProt Q02094), the log2 fold change is reported as -0.014 (inactive).
For SDHA (UniProt P31040), the log2 fold change was 0.004 (inactive).
SCAF1 (UniProt Q9H7N4) was tested, and the log2 fold change was 0.041 (inactive).
SEC61G (UniProt P60059) was tested, and the log2 fold change was 0.065 (inactive).
With SEC24D isoform 2 (UniProt O94855) the log2 fold change was 0.004 (inactive).
In the case of SCD (UniProt O00767), the log2 fold change is reported as -0.021 (inactive).
For SAR1A (UniProt Q9NR31), the log2 fold change was 0.001 (inactive).
For SEC13 isoform 3 (UniProt P55735), the log2 fold change was 0.006 (inactive).
For SERINC3 (UniProt Q13530), the log2 fold change was 0.024 (inactive).
For RFC4 (UniProt P35249), the log2 fold change was -0.012 (inactive).
With RCOR3 isoform 3 (UniProt Q9P2K3) the log2 fold change was -0.015 (inactive).
For S100A11 (UniProt P31949), the log2 fold change was 0.074 (inactive).
With RRM1 (UniProt P23921) the log2 fold change was -0.022 (inactive).
For RNF123 (UniProt Q5XPI4), the log2 fold change was 0.044 (inactive).
RAB3IL1 (UniProt Q8TBN0) was tested, and the log2 fold change was -0.003 (inactive).
With RRAGA (UniProt Q7L523) the log2 fold change was 0.005 (inactive).
In the case of RMC1 (UniProt Q96DM3), the log2 fold change is reported as 0.035 (inactive).
With RAF1 isoform 2 (UniProt P04049) the log2 fold change was -0.044 (inactive).
SEC16A isoform 5 (UniProt O15027) was tested, and the log2 fold change was 0.002 (inactive).
For SAMHD1 (UniProt Q9Y3Z3), the log2 fold change was 0.035 (inactive).
In the case of RHOA (UniProt P61586), the log2 fold change is reported as 0.039 (inactive).
For RNF168 (UniProt Q8IYW5), the log2 fold change was 0.053 (inactive).
For RAE1 (UniProt P78406), the log2 fold change was 0.033 (inactive).
REEP5 (UniProt Q00765) was tested, and the log2 fold change was 0.015 (inactive).
For RAP1GAP isoform 4 (UniProt P47736), the log2 fold change was 0.056 (inactive).
For RFC2 (UniProt P35250), the log2 fold change was -0.031 (inactive).
SEC62 (UniProt Q99442) was tested, and the log2 fold change was -0.009 (inactive).

Each target was assayed with C1COCCN1CCN2C3=CC=CC=C3N=C2NC(=O)C4=CC(=CC=C4)[N+](=O)[O-] [IRAK-1-4 Inhibitor I] in the same assay as above.
Outline: as §1
With RDX (UniProt P35241) the log2 fold change was 0.006 (inactive).
With RINT1 (UniProt Q6NUQ1) the log2 fold change was 0.074 (inactive).
For RAB6D (UniProt Q53S08), the log2 fold change was 0.003 (inactive).
With RAD50 isoform 2 (UniProt Q92878) the log2 fold change was -0.054 (inactive).
In the case of RBBP8 isoform 2 (UniProt Q99708), the log2 fold change is reported as 0.033 (inactive).
R3HCC1 (UniProt Q9Y3T6) was tested, and the log2 fold change was -0.044 (inactive).
In the case of RHAG (UniProt Q02094), the log2 fold change is reported as 0.081 (inactive).
In the case of SDHA (UniProt P31040), the log2 fold change is reported as 0.011 (inactive).
SCAF1 (UniProt Q9H7N4) was tested, and the log2 fold change was 0.081 (inactive).
For SEC61G (UniProt P60059), the log2 fold change was 0.083 (inactive).
SEC24D isoform 2 (UniProt O94855) was tested, and the log2 fold change was -0.002 (inactive).
With SCD (UniProt O00767) the log2 fold change was 0.07 (inactive).
For SAR1A (UniProt Q9NR31), the log2 fold change was -0.029 (inactive).
With SEC13 isoform 3 (UniProt P55735) the log2 fold change was -0.028 (inactive).
With SERINC3 (UniProt Q13530) the log2 fold change was 0.018 (inactive).
In the case of RFC4 (UniProt P35249), the log2 fold change is reported as -0.018 (inactive).
With RCOR3 isoform 3 (UniProt Q9P2K3) the log2 fold change was -0.015 (inactive).
With S100A11 (UniProt P31949) the log2 fold change was -0.025 (inactive).
For RRM1 (UniProt P23921), the log2 fold change was 0.021 (inactive).
With RNF123 (UniProt Q5XPI4) the log2 fold change was -0.019 (inactive).
For RAB3IL1 (UniProt Q8TBN0), the log2 fold change was 0.011 (inactive).
RRAGA (UniProt Q7L523) was tested, and the log2 fold change was 0.026 (inactive).
RMC1 (UniProt Q96DM3) was tested, and the log2 fold change was 0.006 (inactive).
RAF1 isoform 2 (UniProt P04049) was tested, and the log2 fold change was -0.058 (inactive).
SEC16A isoform 5 (UniProt O15027) was tested, and the log2 fold change was -0.005 (inactive).
For SAMHD1 (UniProt Q9Y3Z3), the log2 fold change was 0.013 (inactive).
In the case of RHOA (UniProt P61586), the log2 fold change is reported as -0.022 (inactive).
RNF168 (UniProt Q8IYW5) was tested, and the log2 fold change was 0.008 (inactive).
For RAE1 (UniProt P78406), the log2 fold change was -0.024 (inactive).
With REEP5 (UniProt Q00765) the log2 fold change was 0.025 (inactive).
With RAP1GAP isoform 4 (UniProt P47736) the log2 fold change was 0.041 (inactive).
RFC2 (UniProt P35250) was tested, and the log2 fold change was -0.013 (inactive).
SEC62 (UniProt Q99442) was tested, and the log2 fold change was 0.042 (inactive).
